We go through 27 molecules from PubChem BioAssay (NCI).

Molecules are shown by their SMILES. Several values for one entry are separate records, joined by “and”; a condition that tells them apart may be missing. Equal entries are not always repeated. The panel holds about 83,000 compounds, 20% with a hit somewhere; the sample as a whole holds those more often.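 How to read the values: 0–100, growth inhibition (40 = 60% inhibited); 0, no net growth; -100 to 0, cell death (-40 = 40% of starting cells died; -100 = all dead).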 Values without a mark were called inactive. Activity calls are given as the source filed them. Rule for the calls: active = growth percent below 10; inactive = the rest.

The assay concerns HL-60(TB) leukemia. Kind of assay: NCI-60 one-dose screen, 48 h (100 = growth as untreated, 0 = no growth, -100 = all killed). To be noted: 10 µM unless noted.
For `Cc1ccc2c(N)c(C(=O)Nc3ccc(OC(F)(F)F)cc3)sc2n1`, the growth is 61.6%.

As to `OCNc1ccc(-n2cnc3cc(-c4ccc(O)cc4)ccc32)cc1C(F)(F)F`, the growth is -2.45% (active).

Turning to `CC(C)(C)c1ccc(OCc2nc3ccccc3n2-c2cccc(N)c2)cc1`, the growth was 67.8% and 98.6%.

On to `CN(C(=O)c1ccc(C(C)(C)C)cc1)c1sc2c(c1C#N)CCC(=O)C2`, for which the growth is 52.4%.

For the molecule `COc1cc2cc(C(=O)N3C[C@@H](CCl)c4c3cc(OC(=O)N(CCC(=O)N3CCN(C)CC3)C3CCCCC3)c3ccccc43)[nH]c2c(OC)c1OC`, the growth is -55.9% (active).

With `C/C(=C\CSc1ccccc1C(=O)O)CCCC(C)CCCC(C)CCCC(C)C` (configuration not stated), the growth was 41.2%.

Consider `CCOC(=O)C1=C(N)N(c2ccc(C)cc2)C2=C(C(=O)CC(C)(C)C2)C1c1ccccc1OC` (configuration not stated), for which the growth is 98.9%.

As for `COc1ccc2[nH]c(=O)c(CSc3nccc(-c4ccc(OC)c(OC)c4)n3)cc2c1`, the growth was 16.9%.

Turning to `CCNCCCn1c2c(c3cc(OC)c(OC)cc3c1=O)C(=O)c1cc3c(nc1-2)OCO3`, the growth is 55.1%.

For `Nc1nc(-c2ccccc2)c(N=Nc2ccc(Cl)cc2Cl)s1`, the growth was -31.7% (active).

Take `O=C1Nc2ccc(Cl)cc2/C1=C/c1ccc(OCc2ccc(Br)cc2F)cc1`: the growth was 83.2%.

Consider `N#Cc1c(NC(=O)c2cccc(C(F)(F)F)c2)sc2c1CCC(O)=C2`, for which the growth is 30%.

`O=C(N/N=C/c1ccc(-c2ccc(O)cc2)s1)c1[nH]c2ccc(Br)cc2c1-c1ccccc1`: the growth was -12.4% (active).

As for `CN(C)c1ccc(/C=C/c2nc3ccccc3c(=O)n2CC(=O)Nc2ccc(Cl)cc2)cc1`, the growth is 95%.

Take `C=C1CCC2C3(C)COC(c4cc(F)cc(F)c4)OC3CCC2(C)C1CC(O)C1=CCOC1=O` (configuration not stated): the growth was 61.2%.

Consider `O=C1S/C(=C\c2ccc([N+](=O)[O-])cc2)C(=O)N1CCN1CCCCC1`, for which the growth was 98.6%.

Consider `COc1ccc(CN2[C@@H](C(=O)NCc3ccc(C(=O)NO)cc3)Cc3c([nH]c4ccccc34)[C@@H]2C)cc1`, for which the growth is -5.52% (active).

As for `CN(C)CCCNC(=S)Nc1ccc(/C=C/c2ccc(Cl)cc2)cc1`, the growth was -22.4% (active).

For the molecule `COc1ccc2[nH]c(O)c(N=NC(=O)c3ccc4nc(-c5ccc(Cl)cc5)[nH]c4c3)c2c1`, the growth is 88.5%.

As for `Cc1nc2sccn2c1-c1nnc(SCc2ccccc2)o1`, the growth was 89.9%.

As to `Cc1cccc(Nc2nc3ccccc3nc2/C=C/c2ccc(F)cc2)c1`, the growth is 97.3%.

Take `O=C(CSc1nnc(-c2ccc(-c3nc4ccc(Cl)cc4[nH]3)cc2)o1)Nc1ccccc1`: the growth is 42.1%.

`O=C(OCCOCCO)N(c1cccc(Br)c1)c1nc(SCCN2CCOCC2)nc2c1cnn2CC(Cl)c1ccc(Br)cc1` (configuration not stated): the growth was -46.8% (active).

As to `COc1cc(/C=C/C(=O)c2ccc(S(=O)(=O)NCCNc3nc(N(C)C)nc(N4CCOCC4)n3)cc2)cc(OC)c1OC`, the growth is -64.8% (active).

Turning to `O=C(Cn1c(-c2ccccc2)nc2ccccc21)N=Nc1c(O)[nH]c2ccc(Cl)cc12`, the growth was 57.2%.

For `C=C1CCC2C3(C)COC(c4c(F)cccc4F)OC3CCC2(C)C1CC(O)C1=CCOC1=O` (configuration not stated), the growth is 81.6%.

In the case of `CC1(C)CC(=O)C2=C(C1)N(Cc1ccc(C(=O)O)cc1)C1=C(C(=O)CC(C)(C)C1)C2c1ccc(Cl)cc1`, the growth is 107%.
